NPR2 activator: GC-B (human) receptor activation; P20594; HEK293-GC-B cells, CNP EC30, cGMP TR-FRET; 0% at EC30 CNP, 100% saturating CNP; activation, % at 10 µM; 370,000 compounds, 0.11% hits; AID 1920062;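 active = activation at 10 µM reaching about 35% in either raw or pattern-adjusted values, limit read from the data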
Target sequence (P20594 whole entry, looked up): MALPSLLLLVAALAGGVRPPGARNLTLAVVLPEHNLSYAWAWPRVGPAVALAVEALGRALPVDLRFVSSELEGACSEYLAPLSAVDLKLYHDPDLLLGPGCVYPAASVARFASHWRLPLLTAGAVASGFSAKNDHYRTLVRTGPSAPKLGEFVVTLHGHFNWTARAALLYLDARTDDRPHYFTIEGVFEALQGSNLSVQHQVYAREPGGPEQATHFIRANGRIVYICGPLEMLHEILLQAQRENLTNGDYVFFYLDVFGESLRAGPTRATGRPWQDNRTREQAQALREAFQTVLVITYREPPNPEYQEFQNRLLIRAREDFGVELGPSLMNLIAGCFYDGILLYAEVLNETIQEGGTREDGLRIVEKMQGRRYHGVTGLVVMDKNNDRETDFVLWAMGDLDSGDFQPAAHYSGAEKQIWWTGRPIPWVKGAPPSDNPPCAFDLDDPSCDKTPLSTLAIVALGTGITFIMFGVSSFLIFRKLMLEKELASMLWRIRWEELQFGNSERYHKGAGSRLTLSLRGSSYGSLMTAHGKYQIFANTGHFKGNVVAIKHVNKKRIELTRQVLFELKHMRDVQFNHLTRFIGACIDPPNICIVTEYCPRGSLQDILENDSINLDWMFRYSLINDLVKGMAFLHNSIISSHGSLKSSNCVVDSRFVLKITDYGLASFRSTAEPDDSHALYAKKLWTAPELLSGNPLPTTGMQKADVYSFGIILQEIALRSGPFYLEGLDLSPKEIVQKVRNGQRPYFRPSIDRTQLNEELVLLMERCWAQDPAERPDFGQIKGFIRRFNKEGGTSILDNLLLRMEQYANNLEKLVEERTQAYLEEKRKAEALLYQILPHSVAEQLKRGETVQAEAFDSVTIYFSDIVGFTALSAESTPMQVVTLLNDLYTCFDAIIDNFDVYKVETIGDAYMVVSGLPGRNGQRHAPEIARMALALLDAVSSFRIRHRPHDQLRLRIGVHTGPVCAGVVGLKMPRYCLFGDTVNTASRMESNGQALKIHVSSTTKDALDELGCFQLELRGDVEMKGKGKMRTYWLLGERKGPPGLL
Granule exo inh: blocks lytic granule exocytosis | TALL-104 LAMP-1 surface exposure, flow cytometry; cells stimulated with thapsigargin and PMA | inhibition, % at 10 µM | 360,000 compounds, 0.66% hits | AID 651702;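 active = inhibition above about 55%, limit read from the data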
NPR1 activator: GC-A (human) enzyme activation; P16066; HEK293 GC-A cells, cGMP TR-FRET, EC30 ANP; 0% at EC30 ANP, 100% saturating ANP; activation, % at 10 µM; 370,000 compounds, 0.14% hits; AID 1671463; in the data active = activation above about 40%
Myeloid diff MLP: promotes myeloid progenitor differentiation; ER-HoxA9 myeloid progenitors, lysozyme-GFP differentiation, flow cytometry; calls only at 10 µM; 360,000 compounds, 1% hits;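 active = normalized GFP-positive differentiation at or above the plate's own cutoff, the solvent-only control mean plus 3 SD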;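 also: cells exposed to compound for four days before flow analysis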
* marks the source's active call; other numbers are inactive results; i = inactive; ? = inconclusive; / = no result shown; + = active, no number; ! = not confirmed by another sample. Most compounds without a hit are left out; they make up all but 1.8% or so of the library.

SMILES	NPR2 activator	Granule exo inh	NPR1 activator	Myeloid diff MLP
CC1=CN2C(=N)/C(=C/c3ccc([N+](=O)[O-])o3)C(=O)N=C2S1	22	80*	37	?
Cc1ccn2c(C(=O)N/N=C\c3ccccc3[N+](=O)[O-])c(C)nc2c1	-4	0	0	+
CCOc1ccc(S(=O)(=O)Nc2cc(SCC(=O)O)c(O)c3ccccc23)cc1	3	0	2	i
Cc1occc1C(=O)NCc1nc(-c2ccccc2)no1	0	-9	-2	i
COc1ccc(-c2oc3ccc(N4CCOCC4)cc3c2C#CCO)cc1	6	-2	11	i
COc1ccc2cc(-c3ccn[nH]3)ccc2c1	0	4	1	+
Cc1c(Cl)cccc1NC(=O)NN1CCN(C)CC1	0	52	0	+
Cc1ccc(Cc2c(-c3ccc(C)cc3)nc3cc(C)ccn23)cc1	29	17	29	i
COc1ccc(NC(=O)c2cc(C3CCCCN3C(=O)c3cc(C(C)(C)C)nn3C)on2)c(C)c1 (centres undefined)	1	2	-2	i
O=C1/C(=C/c2ccccc2[N+](=O)[O-])COc2ccccc21	-2	84*	2	/
COc1ccc(CN2CC(=O)N(c3cccc(Cl)c3)C2=S)cc1OC	2	11	44*	i
CC(C)C[C@H]1CNC(=S)N1CC1CCCN1C[C@H](Cc1ccc(O)cc1)N1C[C@H](Cc2ccccc2)N(CC2CCCCCC2)C1=S (some centres undefined)	6	2	-2	i
Cc1nn(C)c(C)c1N1C(=O)c2cccc3c(N)ccc(c23)C1=O	5	-3	4	+
CCOCCCNc1nc2c(C)cccn2c(=O)c1/C=C1\SC(=S)N(CC(C)C)C1=O	-5	-2	4	+
Cc1ccc(C(=O)Nc2cccc(C(F)(F)F)c2)cc1Nc1ccccn1	-12	-2	-15	?
Cc1nc2ncccn2c1-c1csc(NCc2ccco2)n1	3	-3	1	+
COCCNC(=O)C1CCCN(Cc2ccc(C)cc2)CC1 (centres undefined)	5	-5	1	i
N=c1oc2c3c4c(cc2cc1C(=O)Nc1ccccc1)CCCN4CCC3	/	32	/	+
COc1cc2c(cc1OC)C(=O)N1[C@H]3c4ccccc4OC[C@@H]3[C@H](c3ccccc3)[C@]1(C)C(=O)N2	-2	65*	-1	i
O=C(CSCC(=O)N1CCCCC1)Nc1nc(-c2ccc(Cl)s2)cs1	-2	8	43*	i
CC1CC1C(=O)Nc1nc(-c2ccc(Cl)s2)cs1 (centres undefined)	5	4	51*	i
C[C@H](CO)N1C[C@H](C)[C@@H](CN(C)Cc2ccccn2)Oc2ncc(-c3ccccc3)cc2C1=O	5	-2	-2	i
COC(=O)[C@]12C[C@H](CC(=O)NCCc3ccccc3OC)C(=O)N(Cc3cccc4ccccc34)C1=C[C@H](C(C)(C)C)O[C@@H]2C	-5	/	-7	/
CC1CC(C)CN(C(=O)c2ccc(S(=O)(=O)N3CC(C)CC(C)C3)cc2)C1 (centres undefined)	-4	-5	1	i
COc1ccc(NC(=O)c2c(N)no[n+]2[O-])cc1	-11	1	-3	i
SMILES	NPR2 activator	Granule exo inh	NPR1 activator	Myeloid diff MLP
Cc1ccc(C(=O)C2CCN(CC(=O)N3CC(C)CC(C)C3)CC2)cc1 (centres undefined)	2	/	7	/
COc1ccc(-n2c(=S)[nH]c3cc(C(=O)NCc4ccco4)ccc3c2=O)cc1OC	-14	1	-6	i
COc1ccc(C2c3ccccc3NC3C2C(=O)N(Cc2ccc(OC)cc2OC)[C@H]3Cc2ccccc2)cc1 (some centres undefined)	4	/	-1	/
CCCOc1ccc(/C=C2/C(=O)ON=C2C)cc1Cl	16	6	45*	i
N#CC1=C(N)Oc2cc(N)ccc2C1c1cc(Br)cs1 (centres undefined)	-4	31	19	+
Cc1cccc(NC(=O)Nc2ccc(F)cc2)n1	0	0	0	+
CCOC(=O)C1=C(COC(=O)c2c(OC)cccc2OC)NC(=O)NC1C (centres undefined)	3	0	-2	i
COC(=O)[C@H]1C[C@@]2(O)CN(S(=O)(=O)c3ccc(C)cc3)C[C@@]2(OC(=O)NCc2ccc(OC)c(OC)c2)C[C@H]1C(=O)OC	3	-2	0	i
CN(CCO)c1ccc2c(c1)Oc1ccccc1CN(Cc1cn(Cc3cccc(C(F)(F)F)c3)nn1)S2(=O)=O	0	/	0	/
CCOc1ccc(Nc2nc(N)nc(CCl)n2)cc1	-4	60*	0	i
CC(=O)c1cccc(OCC(=O)N(Cc2ccco2)c2c(N)n(Cc3ccccc3)c(=O)[nH]c2=O)c1	-2	-1	0	+
Cc1ccc(-c2nc3cnccn3c2Nc2ccccc2)o1	32*	-6	19	i
Cc1ccc(Cn2cc(/C=N/Nc3ccc([N+](=O)[O-])cn3)c3ccccc32)cc1	1	-3	5	+
O=C1C2C3C=CC(CO)(O3)C2C(=O)N1c1ccccc1-c1ccccc1 (centres undefined)	/	64*	/	i
CCCCN(C(=O)c1cc(-c2ccncc2)nc2ccccc12)c1c(N)n(CC(C)C)c(=O)[nH]c1=O	-1	-4	-4	i
O=C(NCC1CCCO1)c1ccccc1-c1nc(-c2ccc(Cl)cc2)no1 (centres undefined)	-1	-3	5	+
COc1cccc(-c2c(-c3cc(OC)cc(OC)c3)n(C)c3ccc(-c4cnc(N5CCOCC5)nc4)cc23)c1	-3	-9	-3	+
Clc1ccc(CSc2nnc(-c3ccccn3)n2Cc2cccs2)cc1Cl	-6	2	-13	i
O=c1[nH]cnc2c1ccn2C1OC(CO)C(O)C1O (centres undefined)	3	3	3	?
Nn1c(SCc2c(Cl)cccc2Cl)nnc1-c1n[nH]c2c1CCC2	2	/	6	/
Cc1cc(C)nc(-n2nc(C)cc2NC(=O)CN2CCc3ccccc3C2)n1	-4	1	7	+
Cc1cc(Oc2ccc(N)cn2)ccc1Cl	-16	2	5	+
COc1cc(NC(=O)C2CCCN(S(=O)(=O)c3ccccc3)C2)cc(OC)c1 (centres undefined)	-5	/	-2	/
COc1ccccc1N1C(N)=NC(N)=NC1(C)C	-2	0	-1	+!
COC(=O)CSc1nnc(-c2ccc(NS(=O)(=O)c3ccccc3)cc2)o1	-9	11	7	+
O=C(Cn1c(=O)sc2ccccc21)NCc1ccccn1	0	26	-1	+
